Assay outcomes deposited in PubChem by National Center for Advancing Translational Sciences (NCATS).
VDR inh: vitamin D3 receptor (human) inhibition; P11473; Potency, µM, without a hit: max response, negative = inhibition, hits mostly inhibitors; 400,000 tested, 0.93% active; VDR-SRC2-3 peptide fluorescence polarization, 2 h; AID 504847; note: % is set by controls: 0 for no effect and ±100 for the full control effect
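Reagent solutions, kept cold and dark, are dispensed first; compounds are then pinned in at 23 nl, plates briefly spun, and incubated 2 h at ambient temperature. Inhibition of VDR–SRC2-3 peptide binding is read by fluorescence polarization.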
JMJD2A Tudor inh: inhibitors of human JMJD2A Tudor domain. AlphaScreen JMJD2A-Tudor / H3K4me3 peptide binding. Potency, µM (titrated, usually from 114 µM), inactives show at the top dose activity change, negative = inhibition, actives largely listed as inhibitors. 390,000 tested, 4.4% active. AID 504339; note: % is set by controls: 0 for no effect and ±100 for the full control effect; nearly all actives have a fitted effect of over 50% in size
BAZ2B block: inhibitors of human BAZ2B bromodomain | AlphaScreen BAZ2B-H3K14Ac peptide displacement | Potency, µM (titrated, usually from 114 µM), for inactives: at the highest dose activity change, negative = inhibition, most hits filed as inhibitors | AID 504333 | 360,000 tested, 4.4% active | Q9UIF8; note: % is set by controls: 0 for no effect and ±100 for the full control effect; nearly all actives have a fitted effect of over 60% in size
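BAZ2B 50 nM plus b-H3(5-23)K14Ac 50 nM, PBS pH 7.4/0.01% Tween-20, 30 min RT; compound added (max 110 uM), 30 min RT; streptavidin donor/Ni-chelate acceptor beads 10 ug/mL final, 20 min dark; AlphaScreen read.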
PLK1 PBD inh: PLK1 (human) polo-box domain binding inhibition; Potency, µM, for inactives: max response, negative = inhibition, hits mostly inhibitors; Plk1 PBD binding of FITC phosphopeptide, fluorescence polarization; 360,000 tested, 2.8% active; note: series mostly up to about 57 µM; % is set by controls: 0 for no effect and ±100 for the full control effect; nearly all actives have a fitted effect of over 65% in size
Target sequence (P53350 whole entry, looked up, the tested form may be a part): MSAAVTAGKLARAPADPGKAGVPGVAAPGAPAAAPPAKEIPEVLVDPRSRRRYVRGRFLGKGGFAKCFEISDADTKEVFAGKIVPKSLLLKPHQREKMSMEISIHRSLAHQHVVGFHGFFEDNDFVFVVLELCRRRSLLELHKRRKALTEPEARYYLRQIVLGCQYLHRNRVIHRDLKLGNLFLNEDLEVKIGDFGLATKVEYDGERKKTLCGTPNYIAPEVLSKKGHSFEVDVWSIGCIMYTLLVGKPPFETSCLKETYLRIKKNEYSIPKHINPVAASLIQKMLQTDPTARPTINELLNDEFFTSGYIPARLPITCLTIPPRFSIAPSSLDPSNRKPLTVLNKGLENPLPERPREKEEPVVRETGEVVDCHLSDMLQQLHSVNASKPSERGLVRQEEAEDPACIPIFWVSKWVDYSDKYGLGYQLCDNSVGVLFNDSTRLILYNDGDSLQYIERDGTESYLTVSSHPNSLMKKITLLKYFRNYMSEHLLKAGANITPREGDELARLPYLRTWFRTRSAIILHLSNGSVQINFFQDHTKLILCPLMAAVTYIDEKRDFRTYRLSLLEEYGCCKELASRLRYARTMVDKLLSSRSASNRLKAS
L3MBTL1 block: blocks human L3MBTL1; Q9Y468; AlphaScreen L3MBTL1–H3K9me1 peptide binding; Potency, µM (titrated, usually from 57.1 µM), without a hit: at the highest dose activity, negative = inhibition, actives largely listed as inhibitors; 230,000 tested, 0.66% active; AID 485360; note: % is set by controls: 0 for no effect and ±100 for the full control effect; nearly all actives have a fitted effect of over 60% in size
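First, the protein-peptide complex forms for 30 min at room temperature (L3MBTL1 50 nM, biotinylated H3K9me1 peptide 75 nM). Next, compounds are pin-transferred and incubated 30 min. Finally, AlphaScreen beads are added and read after 30 min.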
HP1b chromo inh: inhibitors of HP1-beta chromodomain binding to methylated histone tails. Potency, µM (doses to about 114 µM), without a hit: at the top dose activity change, negative = inhibition, hits mostly inhibitors. 390,000 tested, 0.56% active. P83916. AlphaScreen HP1-beta / biotin-H3K9me3 peptide binding; note: nearly all actives have a fitted effect of over 70% in size
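HP1-beta protein (50 nM final) preincubated 30 min at room temperature with biotinylated H3(1-18)K9me3 peptide (50 nM) in PBS pH 7.4, 0.01% Tween-20, then compound added for 30 min. AlphaScreen streptavidin donor/nickel chelate acceptor beads (10 ug/mL final), 30 min dark, luminescence read.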
Numbers without * were called inactive; ? = inconclusive; · = no result shown; [ ] = dose if it differs, or a comment. An excerpt weighted towards active compounds, which were near 6.9% of everything screened. Calls come from the whole dose curve; as a rule, active = well fitted curve in the direction sought with a large enough effect; inconclusive = small, poorly fitted or top-dose-only effect, or another doubt; inactive = no such curve, though single readings can be large; an effect the other way counts as inactive or inconclusive. Potency is the fitted concentration of half-maximal effect.

SMILES	VDR inh	JMJD2A Tudor inh	BAZ2B block	PLK1 PBD inh	L3MBTL1 block	HP1b chromo inh
CCOC(=O)c1cnn(-c2ccc(C(=O)Nc3cc(OC)c(OC)c(OC)c3)cc2)c1N	5%	-12%	-13%	·	·	25%
c1ccc(CC2CCN(C3=Nc4cccc5cccc3c45)CC2)cc1	3%	22µM*	50µM*	-4%	-13%	?
O=C(NCC(c1ccc2c(c1)OCO2)N1CCN(c2ccccc2F)CC1)c1ccccc1F (centres undefined)	7%	-30%	-24%	·	·	10%[57 µM]
CCCn1nnnc1NC(=O)c1cc(Cl)ccc1Cl	-9%	40µM*	56µM*	27µM*	4%	12%
C=CCNc1oc(Cc2cccc3ccccc23)nc1C#N	5%	?	50µM*	-3%	·	35%
COc1cc(-c2noc(-c3ccc(N(C)C)c([N+](=O)[O-])c3)n2)cc(OC)c1OC	-3%	-16%	-1%	·	·	24%
Cc1ccc(NC(=O)c2ccc(S(=O)(=O)NCc3cccnc3)cc2)c(C)c1	-3%	-9%	-7%	0%	·	36%
CC(C)CCNC(=O)c1cccc(-n2cnc3cccnc32)c1	4%	-3%	-1%	·	·	52%
Cc1cc(-c2n[nH]c(=S)n2/N=C/c2cccc([N+](=O)[O-])c2)n[nH]1	-8%	7.9µM*	-12%	-20%	1%	?
CC(C)(C)c1cc[n+](C2=C([O-])c3ccccc3C(=O)/C2=N\S(=O)(=O)c2ccccc2)cc1	-17%	-1%	-37%	-1%	-27%	25%
Cc1cc(NC(=O)c2ccc(S(=O)(=O)N(C)C)cc2)n(-c2ccccn2)n1	3%	-4%	-1%	-6%	2%	24%
NC(=S)Nc1cccc2cccnc12	2%	-31%	?	-12%	4%	10%
CCN(Cc1ccccc1)Cc1c(F)cccc1F	1%	20µM*	·	0%	9%	?
CC1CCN(S(=O)(=O)c2ccc(C(=O)Nc3nc4ccc(F)cc4s3)cc2)CC1	12%	-6%	5%	·	·	21%[57 µM]
CC1CC(C)CN(CC(=O)N2CCOCC2)C1 (centres undefined)	?	25µM*	50µM*	2%	1%	-20%
O=C(NC(c1ccccc1)c1cc(Cl)c2cccnc2c1O)c1cccnc1 (centres undefined)	·	·	1%	·	8%	·
Cc1cc(O)c(/C=N/c2ccccn2)c(=O)o1	11%	79µM*	?	-1%	?	19%
O=C(O)c1cccc(NC(=S)N/N=C/c2ccccn2)c1	?	25µM*	3.5µM*	-13%	20µM*	14%
CCCCNCCOCCOc1ccc(F)cc1	-5%	5µM*	79µM*	-9%	8%	?
COc1cc(/C=C2\SC(=O)N(CC(=O)Nc3ccc(C)cc3)C2=O)cc(Cl)c1OCC(=O)O	?	11µM*	14µM*	15µM*	?	14µM*
CCOC(=O)c1ccc(NC(=O)C2CCCN(c3ccc(Sc4ccc(C)cc4)nn3)C2)cc1 (centres undefined)	-1%	-10%	-2%	·	·	34%
O=C1NC2(CCCCC2)C(=O)N1/N=C/c1ccc(O)cc1O	-26%	-15%[11.4 µM]	?	21µM*	·	-18%
CC(C)(C)c1cc(=O)n2[nH]c(N)nc2n1	10%	?	56µM*	-10%	-9%	28%
Cc1ccccc1NC(=O)Cn1nc(-c2ccccc2)nc(Cc2ccccc2)c1=O	3%	-20%	-5%	·	·	-10%
CCOC(=O)c1cccc(NC(=O)c2cc3c(Cl)nc4ccc(C)cc4c3s2)c1	4%	-2%	-5%	·	·	33%
SMILES	VDR inh	JMJD2A Tudor inh	BAZ2B block	PLK1 PBD inh	L3MBTL1 block	HP1b chromo inh
C=C[C@]1(C)C=C2CC[C@H]3[C@@](C)(CCC[C@@]3(C)C(=O)O)[C@@H]2CC1	-8%	-18%	·	30µM*	-2%	31%
COc1ccccc1N=Nc1nc(-c2ccccc2)c(-c2ccccc2)[nH]1	-17%	7.1µM*	10µM*	2%	?	-71%
O=C(O)/C=C/c1ccc(OCc2cccc(F)c2)cc1	?	14µM*	-13%	30µM*	·	-2%
Cc1cc2nc3c(=O)[nH]c(=O)nc-3n(C)c2cc1C=O	-29%	·	·	·	·	·
O=[N+]([O-])c1ccc(O)c(C=NNc2ccc(S(=O)(=O)O)cc2)c1	-12%	79µM*	·	-14%	·	-7%[57 µM]
CCCCCCCCCCCNC(=O)c1ccoc1C	79µM*	-3%	14%	?	1%	72%
CC1(C)CC(=O)C2=C(C1)NC(Nc1nc3ccccc3o1)=NC2c1cccc(O)c1 (centres undefined)	-6%	-28%[57.1 µM]	·	·	·	17%[57 µM]
COC(=O)/C=C1\N/C(=N\c2nc(C)cc(C)n2)N(c2ccc(C)c(C)c2)C1=O	?	28µM*	-30%	5%	9%	30%
O=C(NC1CC(=O)N(c2cccc(F)c2)C1)c1ccc2c(c1)OCO2 (centres undefined)	0%	4%	2%	·	·	38%
COc1ccc(OC)c2[nH]c(=O)c(CCNC(=S)NC(C)(C)C)cc12	0%	-27%	·	-10%	·	4%
O=C(O)c1cc(O)ccc1N=Nc1ccccc1	-8%	14%	-9%	-1%	·	42%
C#CCOCCOCCOCCNc1nc(N2CCN(C(=O)C([C@@H](C)CC)n3cc(C(N)CC(C)C)nn3)CC2)nc(N2CCN(C(=O)[C@H](CCC(=O)O)n3cc(C(N)[C@H](C)CC)nn3)CC2)n1 (some centres undefined)	12%	71µM*	?	3%	0%	32%
COc1ccc(C2N=C(Nc3nc4ccccc4o3)NC3=C2C(=O)CC(C)(C)C3)cc1 (centres undefined)	-2%	-8%[57.1 µM]	·	·	·	13%[57 µM]
COCCNC(=S)c1ccc(Br)cc1	?	-31%	-15%	11µM*	4%	?
